Assay results reported in PubChem BioAssay.
Values joined by “and” are separate entries in the source; they are usually repeats but may differ in a detail not shown here. Identical values can stand only once. Active and inactive are the calls of the source.

Assay: JC-1 mitochondrial signal, unstimulated HepG2 cells – cell-based, JC-1 fluorescence, 24 h, 100 nL compound, profiling panel (AID 1167)
Conditions: HepG2 mitochondrial potential, higher = more signal
Further: test concentration not given here.

z-score, 1.09 and 4.63:
COC(=O)c1c2oc(c1C(=O)OC)C(=O)N[C@@H](Cc1ccccc1)Cn1cc(nn1)C1(CCCCC1)NC(=O)N[C@H](CO)CC2

z-score, 0.397:
CCOC(=O)[C@H](Cc1ccccc1)NC(=O)CCC1CC(OC(=O)NCc2cccc3ccccc23)CC2(CCCC(COC(=O)NCCCN3CCCC3=O)O2)O1 (some centres undefined)

z-score, 1.26 and 0.706:
C=CCN(Cc1ccccc1)C(=O)C(c1cccs1)N(C(=O)/C=C\C(=O)O)c1ccc(CCO)cc1 (centres undefined)

z-score, -0.587 and -1.1:
C=CCN(CCCCC)C(=O)C1N(c2ccc(CCO)cc2)C(=O)C2C(C(=O)O)C3C=CC21O3 (centres undefined)

Assay: JC-1 mitochondrial signal, unstimulated adipocytes – cell-based, JC-1 fluorescence, 3T3-L1 adipocytes, 24 h, 100 nL compound, profiling panel (AID 1168)
Conditions: JC-1 mitochondrial fluorescence, higher = more signal, called active from +8 up or from −8 down

z-score, inactive:
CC(=O)OC[C@H]1O[C@H](C#CC(C)(C)C)C=C[C@@H]1OC(C)=O 0.386
COc1ccc(O[C@H]2C=C[C@@H](c3ccccc3)O[C@@H]2COC(=O)CCC(C)=NO[C@H](C)c2cn([C@H](CO)Cc3ccccc3)nn2)cc1 -2.62 and -0.634
CCCC[C@@H]1CN2[C@H](c3ccc(Br)cc3)[C@@H](C)CC[C@H]2C(=O)O1 -0.299 and -0.848
CC(CO)N1C(=O)[C@@H]2C3C(=O)OCCC=C[C@H]3OC23C=CCN(C(C)(C)C)C(=O)[C@@H]13 (some centres undefined) -0.105 and -0.534
C=CCN(C(=O)C1N(CCOCCO)C(=O)C2C(C(=O)O)C3C=CC21O3)C(C)(C)C (centres undefined) -0.693 and -0.523
C[C@@H](ON=C1[C@H]2CCn3c(=O)n(-c4ccccc4)c(=O)n3[C@H]2[C@H](O)[C@@H]2O[C@H]12)c1cn([C@H](CO)Cc2ccccc2)nn1 0.31
CO[C@H]1COC(=O)CC=C[C@H](C)[C@H](OC)COC(=O)[C@@H](C)COC(=O)CC=C[C@@H]1C -0.317 and 0.125
COC(=O)[C@H](C)NC(=O)CCC1CC(OC(=O)NCCc2ccc(F)cc2)CC2(CCCC(COC(=O)NCCCN3CCCC3=O)O2)O1 (some centres undefined) 0.0783
CCOC(=O)[C@@H]1CC2O[C@]23C[C@@H]1C(=O)N1CCC[C@@H]1[C@H]3O[Si](C)(C)C(C)(C)C (some centres undefined) -0.744 and -0.631
C[C@@H]1CC[C@H]2C(=O)O[C@H](CN=[N+]=[N-])CN2[C@H]1c1ccc(Br)cc1 -0.136 and 0.265
O=c1n(-c2ccccc2)c(=O)n2n1CC[C@@H]1C(=NOC[C@@H](O)COCc3ccco3)[C@H]3O[C@H]3[C@@H](O)[C@@H]12 0.127 and -1.22
C=C(C)C(=O)OC[C@@H]1CN2[C@@H](CC[C@@H](C)[C@@H]2c2ccc(Br)cc2)C(=O)O1 0.945
CCCNC(=O)OC[C@H]1O[C@H](CCON=C(C)CCC(=O)OC[C@H]2O[C@H](C#Cc3ccccc3)C=C[C@@H]2Oc2ccc(C)cc2)C=C[C@@H]1Oc1ccc(OC)cc1 -1.31
C=C[C@@H](OC)[C@H](O)c1ccc(O)c(F)c1 0.0698 and -0.132
COCn1c2ccccc2c2nnc(C(C)=O)nc21 0.0492 and 0.883
CC[C@@H]1C(Sc2ccccc2)C(C(=O)O)[C@H](c2ccc(C)cc2)N1S(=O)(=O)c1ccc(C)cc1 (some centres undefined) 0.164 and 0.619
C=CCN(C(=O)C(c1cccs1)N(C(=O)/C=C\C(=O)O)c1c(Cl)cccc1CO)c1ccc(OC)cc1 (centres undefined) 0.418 and 0.623
CO[C@@H]1COC(=O)[C@H](Cc2ccccc2)NC(=O)CC=C[C@@H](C)[C@H](OC)COC(=O)[C@@H](C)NC(=O)CC=C[C@H]1C 0.67 and 1.56
CCOC(=O)[C@@H]1CC=C2CC1C(=O)N1CCC[C@@H]1[C@H]2O[Si](C)(C)C(C)(C)C (some centres undefined) -0.649 and 0.192
C[C@@H](c1ccccc1)N1C(=O)[C@H]2[C@H]3[C@H](O)[C@H](O)CC(=O)[C@@H]3CC[C@H]2C1=O 2.42
C[C@@H]1CC[C@H]2C(=O)NC[C@@H](O)CN2[C@H]1c1ccc(Br)cc1 -0.455 and 0.104
CC(C)[Si]1(C(C)C)OCc2cc(CCCc3cc4c(c(CCc5ccccc5)n3)[Si](C(C)C)(C(C)C)OC4)nc(CCc3ccccc3)c21 1.72 and -1
Cc1cc2c(nc1C)CCCN2CC(C)ON=C[C@@H](C)[C@H](OCc1ccccc1)C(C)C (some centres undefined) -0.827
C=CCN(C(=O)C(c1cccs1)N(C(=O)/C=C\C(=O)O)c1ccc(CCO)cc1)C(C)(C)C (centres undefined) 0.529 and -0.179
C=C[C@@H](OC)[C@H](O)c1ccc(OCCO)cc1 0.36 and -1.97
C=CCN(C(=O)C(c1cccs1)N(CCOCCO)C(=O)/C=C\C(=O)O)c1ccc(OC)cc1 (centres undefined) -2.4 and 1.53
C=C[C@@H](C)[C@H](O)c1ccc(O)c2ccccc12 -1.42 and -0.865
C[C@@H]1CN2[C@@H](CC[C@@H](C)[C@@H]2c2ccc(Br)cc2)C(=O)O1 -0.0606 and 0.229
C=CCN(C(=O)C1N(c2ccc(CCO)cc2)C(=O)C2C(C(=O)O)C3C=CC21O3)c1ccc(OC)cc1 (centres undefined) -0.246 and -0.356
C=C[C@H](C)[C@@H](O)c1ccc(OCCO)cc1 0.428 and 0.45
C=CCN(C(=O)C(c1cccs1)N(CCOCCO)C(=O)/C=C\C(=O)O)C(C)(C)C (centres undefined) 1.16 and 0.0544
COC(=O)C1=C(C)N(Cc2ccccc2)[C@]23O[C@](C(=O)OC)(C(=O)N2[C@@H]1c1ccccc1)[C@@H](c1ccccc1)[C@@H]3C(=O)c1ccccc1 1.13 and 0.417
C=CCN(CCCC)C(=O)C1N(C(C)(C)CO)C(=O)C2C(C(=O)O)C3C=CC21O3 (centres undefined) -0.134 and 0.142
Cc1ccc(S(=O)(=O)N[C@H]2COC(=O)[C@@H](C)COC(=O)[C@H](C)NC(=O)CC=C[C@H]2C)cc1 0.198
Cc1ccc(S(=O)(=O)OC[C@@H]2CN3[C@@H](CC[C@@H](C)[C@@H]3c3ccc(Br)cc3)C(=O)O2)cc1 -0.303 and 0.303
COC(=O)C1=C(C)N(Cc2ccccc2)C2=C(C(=O)c3ccccc3)[C@H](c3ccccc3)[C@@](O)(C(=O)OC)C(=O)N2[C@@H]1c1ccccc1 -0.393 and -1.16
C=CCN(Cc1ccccc1)C(=O)C(c1cccs1)N(C(=O)/C=C\C(=O)O)c1ccc(CCO)cc1 (centres undefined) 0.645 and 1.1
CCOC(=O)[C@H](Cc1ccccc1)NC(=O)CCC1CC(OC(=O)NCc2cccc3ccccc23)CC2(CCCC(COC(=O)NCCCN3CCCC3=O)O2)O1 (some centres undefined) 0.17
COC(=O)c1c2oc(c1C(=O)OC)C(=O)N[C@@H](Cc1ccccc1)Cn1cc(nn1)C1(CCCCC1)NC(=O)N[C@H](CO)CC2 0.354 and -0.852
C=CCN(CCCCC)C(=O)C1N(c2ccc(CCO)cc2)C(=O)C2C(C(=O)O)C3C=CC21O3 (centres undefined) -0.545 and -0.407
